Results filed as inconclusive are left out. Active and inactive are the calls of the source. Rule for the calls: active = hit-call score of the fitted dose curve at least 0.9, where 1 is the maximum; inconclusive = response in the unintended direction; inactive = score below 0.9.
target: Cellular tumor antigen p53 (Homo sapiens) (UniProt P04637); assay: TOX21_p53_BLA_p2_ratio: Tox21 HCT-116 p53 Agonism Beta-lactamase Assay, Ratio, Phase 2 (AID 2283592)
Procedure, shortened: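 HCT-116 cells with p53-responsive beta-lactamase reporter, 4000 cells/well, preincubated 5 h, then compound in DMSO (217-fold dilution) for 16 h at 37C. CCF4-AM substrate 2 h at room temperature; 460/530 nm emission ratio fitted upward versus DMSO.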

Cellular tumor antigen p53 (Homo sapiens), sequence (P04637 whole entry, looked up): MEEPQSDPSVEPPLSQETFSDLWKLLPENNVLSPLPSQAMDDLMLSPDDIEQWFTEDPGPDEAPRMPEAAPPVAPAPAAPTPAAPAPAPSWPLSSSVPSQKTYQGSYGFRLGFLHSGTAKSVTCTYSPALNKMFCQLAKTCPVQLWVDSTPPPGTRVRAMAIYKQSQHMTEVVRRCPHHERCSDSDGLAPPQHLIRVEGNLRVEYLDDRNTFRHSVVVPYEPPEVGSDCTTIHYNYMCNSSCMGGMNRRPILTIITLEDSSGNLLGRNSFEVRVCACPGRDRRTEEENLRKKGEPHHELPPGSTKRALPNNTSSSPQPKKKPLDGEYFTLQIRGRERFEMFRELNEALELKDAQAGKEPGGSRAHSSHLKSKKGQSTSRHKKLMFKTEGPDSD

Row | Compound | outcome
1 | CCCC(C)CO (centres undefined) | inactive
2 | CCOC(=O)C(Br)c1ccccc1 (centres undefined) | inactive
3 | CO/N=C(\C(=O)N[C@@H]1C(=O)N2C(C(=O)O)=C(C[N+]3(C)CCCC3)CS[C@H]12)c1csc(N)n1 | inactive
4 | CC1(c2ccccc2)OC(C(=O)O)=CC1=O (centres undefined) | inactive
5 | CCN1CCN(C(=O)N[C@@H](C(=O)N[C@@H]2C(=O)N3C(C(=O)O)=C(CSc4nnnn4C)CS[C@H]23)c2ccc(O)cc2)C(=O)C1=O | inactive
6 | C1CCCNCCC1 | inactive
7 | CC(=O)CCC=C(C)CC/C=C(\C)CC/C=C(\C)CCC=C(C)C | inactive
8 | C=CCCCC | inactive
9 | CCN(CC)CCOC(=O)C(c1ccccc1)C1CCCCC1 (centres undefined) | inactive
10 | COc1ccc2c(c1)C(=O)N(CCc1ccc(S(=O)(=O)NC(=O)NC3CCCCC3)cc1)C(=O)C2(C)C | inactive
11 | CCOc1ccccc1N | inactive
12 | CCCCCCCCCCCCCCCC/C=C/C1CC(=O)OC1=O (centres undefined) | inactive
13 | c1cnc2cc3c(cc2n1)C1CNCC3C1 | inactive
14 | C[C@@H](O)[C@H]1C(=O)N2C(C(=O)O)=C([C@H]3CCCO3)S[C@H]12 | inactive
15 | FC(F)(F)C(Cl)(Cl)Cl | inactive
16 | OCC(O)COc1ccc(Cl)cc1 (centres undefined) | inactive
17 | CN1CC[C@H](c2c(O)cc(O)c3c(=O)cc(-c4ccccc4Cl)oc23)[C@H](O)C1 | inactive
18 | CC(C)(CCC(=O)O)C(=O)O | inactive
19 | CCCN(CCC)C(=O)C(CCC(=O)O)NC(=O)c1ccccc1 (centres undefined) | inactive

system: not listed separately; assay: TOX21_p53_BLA_p3_viability: Viability Assessment in the Tox21 HCT-116 p53 Agonism Beta-lactamase Assay, Phase 3 (AID 2283593);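 note: cells exposed to compound for 16 h before reading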
Procedure, shortened: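 HCT-116 cells (4000/well) rested 5 h at 37C, then got DMSO compounds by pin tool (217-fold dilution) for 16 h at 37C, 5% CO2. After the bla read, CellTiter-Glo was added and luminescence read at 30 min, room temperature.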

Row | Compound | outcome | AC50
20 | COc1cc2c(cc1OC)C(C(C(=O)N(CCc1ccc(OC)c(OC)c1OC)CCc1ccc(OC)c(OC)c1OC)c1ccccc1)=NCC2 (centres undefined) | inactive | –
21 | C[C@](N)(Cc1ccc(O)cc1)C(=O)O | inactive | –
22 | NCc1ccc(S(N)(=O)=O)cc1 | inactive | –
23 | CC(C)(C)CC(C)(C)c1ccc(Nc2ccc(C(C)(C)CC(C)(C)C)cc2)cc1 | inactive | –
24 | O=[N+]([O-])c1cc([N+](=O)[O-])c2ccc(S(=O)(=O)O)cc2c1O | inactive | –
25 | CC(C)(O)CCC(C)(C)O | inactive | –
26 | NC(=O)C1(N2CCCCC2)CCN(CCCC(=O)c2ccc(F)cc2)CC1 | – | 36.2 µM (active)
27 | CCCOC(C)=O | inactive | –
28 | CN(C)C(=O)Oc1ccc[n+](C)c1 | inactive | –
29 | CC(=O)OCC(C)C | inactive | –
30 | C=C(C)C(=O)OCCOCC | inactive | –
31 | C=C(C)C(=O)OCCCCCCCC(C)C | inactive | –
32 | O=C(O)CC/C=C\CC[C@@H]1[C@@H](N2CCCCC2)[C@@H](O)C[C@@H]1OCc1ccc(-c2ccccc2)cc1 | inactive | –
33 | Cc1ccc(N)nc1 | inactive | –
34 | Cc1ccc(Cl)cc1Cl | inactive | –
35 | CNS(=O)(=O)Cc1ccc2[nH]cc(CCN(C)C)c2c1 | inactive | –
36 | CC[C@@H](N)CO | inactive | –
37 | COc1ccc(CC2c3cc(OC)c(OC)cc3CC[N+]2(C)CCC(=O)OCCCCCOC(=O)CC[N+]2(C)CCc3cc(OC)c(OC)cc3C2Cc2ccc(OC)c(OC)c2)cc1OC (centres undefined) | inactive | –
38 | COC(=O)NN | inactive | –
39 | O=C(/C=C/c1ccc(O)c(O)c1)O[C@@H](C(=O)O)[C@@H](OC(=O)/C=C/c1ccc(O)c(O)c1)C(=O)O | inactive | –

Reference: PubChem BioAssay (EPA / NIEHS)
